In PubChem BioAssay AID1214 (Sanford-Burnham Center for Chemical Genomics, 2008):
Screen size: about 190,000 compounds; about 10 (0.005%) were called active.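 The calls were made as follows: active = activation factor of 2 or more at 20 µM, relative to plate controls; inactive = the rest.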 Only a sample is shown.

Target: Mannose-6-phosphate isomerase (Homo sapiens) (UniProt P34949)
Assay: MPI enzyme activity enhancement – biochemical, fluorescence intensity, near-Km mannose 6-phosphate, primary screen (AID 1214)
Settings: purified human PMI, coupled resazurin fluorescence, 20 min; at 20 µM; active compounds read high; 1 = vehicle control, 0 substrate-free wells

Chain of Mannose-6-phosphate isomerase (Homo sapiens) (P34949 whole entry, looked up): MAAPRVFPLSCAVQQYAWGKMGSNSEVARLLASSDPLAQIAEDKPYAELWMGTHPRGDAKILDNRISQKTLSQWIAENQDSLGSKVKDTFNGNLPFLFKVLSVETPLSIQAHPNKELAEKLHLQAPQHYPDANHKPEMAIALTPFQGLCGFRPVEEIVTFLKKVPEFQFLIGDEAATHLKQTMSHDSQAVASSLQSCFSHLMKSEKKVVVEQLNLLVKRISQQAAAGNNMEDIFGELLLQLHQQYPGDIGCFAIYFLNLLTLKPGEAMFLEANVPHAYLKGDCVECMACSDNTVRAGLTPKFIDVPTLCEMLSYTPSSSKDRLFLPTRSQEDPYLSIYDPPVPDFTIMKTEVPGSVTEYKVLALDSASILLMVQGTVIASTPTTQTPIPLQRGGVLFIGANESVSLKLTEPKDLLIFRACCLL

Activation factor, inactive:
CCOC(=O)C1CCN(S(=O)(=O)c2cc(F)ccc2OC)CC1 1
COCCNc1nc2nonc2nc1N(C)Cc1ccc(C)cc1 0.9
Cc1ccc(NC(=O)CC(=O)Nc2ccc(C)cc2)cc1 1
CCOC(=O)C1=C(N)N(c2ccc(C)cc2)C2=C(C(=O)CCC2)C1c1cccs1 (stereo not drawn) 1
CN(C)/C=C(/C(=O)c1ccccc1Cl)S(C)(=O)=O 1
COC(=O)c1nc(NC(=O)c2ccc(C(C)(C)C)cc2)n[nH]1 1.1
CC(C)Oc1ccc(/C=C(\NC(=O)/C=C/c2ccco2)C(=O)NCCc2nc3ccccc3[nH]2)cc1 0.9
O=C(c1ccccc1)c1ccc(OCC(O)CN2CCCC2)cc1 (stereo not drawn) 1
COc1cc(S(=O)(=O)N2CCOCC2)ccc1NC(=O)COc1ccc(N(C)S(=O)(=O)c2ccc(C)cc2)cc1 1
Cc1cc(C#N)c(SCC(N)=O)nc1-c1ccc(F)cc1 1.1
CC1=NNC(=O)C1CCC(=O)N/N=C\c1cccc(Cl)c1 (stereo not drawn) 1
CCOC(=O)c1sc2nc(C)nc(SCC(N)=O)c2c1C 1.1
COC(=O)c1cc(NC(=O)c2nn(C)c(=O)c3ccccc23)cc(C(=O)OC)c1 1
CCC(C(=O)Nc1ccc(C(C)C)cc1)c1ccccc1 (stereo not drawn) 1
CC(C)(C)c1ccc(/C=C/C(=O)Nc2ncccn2)cc1 1
COC(=O)c1ccc(NC(=O)CSc2nncc3ccc(OC)c(OC)c23)cc1 1
COc1ccc(OCC(O)CNC(=O)Nc2ccc(Cl)cc2)cc1 (stereo not drawn) 0.9
Cc1ccc(CN2CCN(/N=C/c3cccnc3)CC2)c(C)c1 1.1
CCC(C)(C)NC(=O)CN(Cc1cccs1)C(=O)CNS(=O)(=O)c1ccc(F)cc1 1.1
COc1cccc(CC2(CO)CCCN(CC3=Cc4cc(OC)ccc4OC3)C2)c1 (stereo not drawn) 0.9
CC1CCN(c2ccc(C(=O)NCc3ccc4c(c3)OCO4)cc2[N+](=O)[O-])CC1 0.8
Cc1cccc(C2=N/C(=C/c3cccs3)C(=O)O2)c1 1
CCc1cc(C(=O)OC)c(NC(=O)CC2Sc3ccc(C(F)(F)F)cc3NC2=O)s1 (stereo not drawn) 0.9
Cc1ccc(C(=O)N/C(=C/c2ccc(-c3cccc([N+](=O)[O-])c3)o2)C(=O)NCCCN(C)C)cc1 1
COC(=O)NNC(=O)C1CCC(C)CC1 (stereo not drawn) 1.1
COC(=O)C(NS(=O)(=O)c1ccc(F)cc1)c1ccccc1 (stereo not drawn) 1
COc1ccc(Cl)cc1NC(=O)Cn1nc(-c2ccc(C)cc2)n(C)c1=S 1.1
CCc1ccc(N(CC(=O)Nc2sc3c(c2C(=O)OC)CCCC3)S(C)(=O)=O)cc1 0.8
CN(CCOc1ccc(Br)cc1)CC(=O)Nc1cccc(S(=O)(=O)NC2=NCCC2)c1 0.9
OCCC1CN(Cc2ccc3nsnc3c2)CCN1C1CCCCC1 (stereo not drawn) 0.9
O=C(CSc1nnc2ccc(-c3ccncc3)nn12)N1CCCCC1 1
COc1cccc(C(=O)NCCSc2ccc(Br)cc2)c1 1.1
N#CCOc1ccc(C2=NO[C@@H]3[C@@H]4C[C@@H]([C@H]5C(=O)N(c6ccc7c(c6)OCO7)C(=O)[C@@H]45)[C@H]23)cc1 0.9
Cn1cc(/C=C/C(=O)N2CCCC(C(=O)c3ccc(C(F)(F)F)cc3)C2)cn1 (stereo not drawn) 1
COc1ccc(CCCc2nnc(SCc3nc4ccccc4c(=O)[nH]3)n2C)cc1 1
CN(C)c1ccc(/C=N/NC(=O)C(O)c2ccc(Br)cc2)cc1 (stereo not drawn) 1
Nc1nc(NC(=O)/C=C/c2ccccc2)nn1-c1ccccc1 1
COc1ccc(OC)c(C(=O)c2ccc(C(=O)N3CCN(Cc4csc(C)n4)CC3)cc2)c1 1
O=C(Cc1ccccc1)NCC1OCCc2ccccc21 (stereo not drawn) 0.9
O=Cc1ccc(OCc2cn3ccccc3n2)cc1 1.1
CCCCC1S/C(=N/N=C/c2cccs2)NC1=O (stereo not drawn) 1.3
Cc1cc2oc(C(=O)Nc3c(C)n(C)n(-c4ccccc4)c3=O)c(C)c2cc1Cl 1.1
CN1CCC(=NNC(=O)c2ccc(N(Cc3ccc(Cl)cc3)S(C)(=O)=O)cc2)CC1 0.8
